High-throughput results: PubChem BioAssay, several laboratories
Most compounds without a hit are left out; they make up all but 32% or so of the library.
CYP2C9 inhib: blockers of cytochrome P450 2C9 activity – biochemical, luminescence, ADME assay, primary screen | P11712 | CYP2C9 Supersomes, luciferin-H conversion | inhibition, % at 5 µM | 96,000 tested, 20% active;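 active = blocking of liver enzyme CYP2C9 beyond about 50% at 5 µM, limit read from the data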
PostGolgi yeast: phenotypic screen on post-Golgi transport, primary screen; 98,000 tested, 0.9% active; post-Golgi transport phenotypic cell assay; inhibition, % at 10 µM;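 also: yeast cells grown in 1536-well plates; yeast grown about 18 h at 30C before absorbance read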
PostGolgi ctrl: growth inhibition of yeast control strain, primary screen, counter-screen for post-Golgi transport modulator project. efflux-deficient yeast background strain, growth absorbance A615, 16 h. inhibition, % at 10 µM. 98,000 tested, 5% active. AID 738, 2007
CYP2C19 act: human CYP2C19 activators, primary screen, biochemical, luminescence; 96,000 tested, under 10 active; AID 1025, 2008; recombinant CYP2C19, luciferin-H EGE luminescence; stronger effect = higher value; 0 = fully inhibited enzyme, 1 = untreated enzyme; activation factor at 5 µM;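 active = activation factor of at least 2 at 5 µM in the primary screen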
Target sequence (P33261 whole entry, looked up): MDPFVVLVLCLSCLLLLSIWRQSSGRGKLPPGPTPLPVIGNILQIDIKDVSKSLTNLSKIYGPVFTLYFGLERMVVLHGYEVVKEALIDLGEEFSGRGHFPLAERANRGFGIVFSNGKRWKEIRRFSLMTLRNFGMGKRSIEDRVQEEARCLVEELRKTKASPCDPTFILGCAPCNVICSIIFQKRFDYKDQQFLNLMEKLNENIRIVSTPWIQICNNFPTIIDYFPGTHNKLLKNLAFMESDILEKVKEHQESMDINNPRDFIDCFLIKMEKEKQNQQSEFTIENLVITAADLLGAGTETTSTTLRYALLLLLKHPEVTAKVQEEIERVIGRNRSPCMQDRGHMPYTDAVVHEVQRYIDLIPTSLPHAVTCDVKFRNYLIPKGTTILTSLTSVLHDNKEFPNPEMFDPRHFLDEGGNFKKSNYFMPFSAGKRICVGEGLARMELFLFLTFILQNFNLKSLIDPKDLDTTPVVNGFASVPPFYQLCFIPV
CYP2C19 inhib: blockers of cytochrome P450 2C19 activity – biochemical, luminescence, ADME assay, primary screen; 96,000 tested, 21% active; P33261; CYP2C19 Supersomes, luciferin-H EGE luminescence, 30 min; AID 778, 2007; inhibition, % at 5 µM;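 active = CYP2C19 inhibition above a set limit at 5 µM in the primary screen, cut at about 50% in these data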
CYP2C9 act: human CYP2C9 activators, primary screen, biochemical, luminescence; recombinant CYP2C9, luciferin-H conversion; stronger effect = higher value; factor 1 = untreated enzyme, 0 = blocked; Cytochrome P450 2C9 (Homo sapiens), P11712; 96,000 tested, 1.4% active; AID 1024, 2008; activation factor at 5 µM;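 active = activation factor of 2 or more for CYP2C9 at a 5 µM dose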
A number is an active result. Rule as the data show it, unless noted: active = inhibition above about 30%; inactive = the rest.

Results for CCCCn1c(SCc2cccnc2)nc2c1c(=O)n(C)c(=O)n2C ?
CYP2C9 inhib: inactive; PostGolgi yeast: inactive; PostGolgi ctrl: inactive; CYP2C19 act: inactive; CYP2C19 inhib: inactive; CYP2C9 act: inactive

What do the screens show for `CSc1nc(NC(C)(C)C)nc(N2CCOCC2)n1`?
PostGolgi yeast: inactive; PostGolgi ctrl: inactive

What do the screens show for `CC(C)(C)C(=O)Cn1ncc(N2CCCC2)c(Br)c1=O`?
CYP2C9 inhib: inactive; PostGolgi yeast: inactive; PostGolgi ctrl: inactive; CYP2C19 act: inactive; CYP2C19 inhib: inactive; CYP2C9 act: inactive

How did CCC(Sc1ncccc1C(=O)OC(C)C)C(=O)N1CCOCC1 (stereo unspecified) do in these assays?
CYP2C9 inhib: inactive; PostGolgi yeast: inactive; PostGolgi ctrl: inactive; CYP2C19 act: inactive; CYP2C19 inhib: inactive; CYP2C9 act: inactive

What do the screens show for `COCCNS(=O)(=O)c1cc(F)ccc1OC`?
CYP2C9 inhib: inactive; PostGolgi yeast: inactive; PostGolgi ctrl: inactive; CYP2C19 act: inactive; CYP2C19 inhib: inactive; CYP2C9 act: inactive

How did Cc1nn(C(=O)N2CCCCC2)c(C)c1CN1C(=O)c2ccccc2C1=O do in these assays?
CYP2C9 inhib: 61; PostGolgi yeast: inactive; PostGolgi ctrl: inactive; CYP2C19 act: inactive; CYP2C19 inhib: 69; CYP2C9 act: inactive

Results for O=C(NCCCN1CCOCC1)c1ccc(Cl)s1 ?
CYP2C9 inhib: inactive; PostGolgi yeast: inactive; PostGolgi ctrl: inactive; CYP2C19 act: inactive; CYP2C19 inhib: inactive; CYP2C9 act: inactive

Results for O=C(c1ccc2c(c1)OCCO2)N1CCN(Cc2ccccc2)CC1 ?
CYP2C9 inhib: inactive; PostGolgi yeast: inactive; PostGolgi ctrl: inactive; CYP2C19 act: inactive; CYP2C19 inhib: 67; CYP2C9 act: inactive

What do the screens show for `CCCn1c(SCC(=O)NC2CCCCC2)nnc1-c1ccncc1`?
CYP2C9 inhib: inactive; PostGolgi yeast: inactive; PostGolgi ctrl: inactive; CYP2C19 act: inactive; CYP2C19 inhib: 65; CYP2C9 act: inactive

Results for CC(C)(C)c1ccc(/C=N/NC(=O)Cc2c[nH]c3ccccc23)cc1 ?
CYP2C9 inhib: 74; PostGolgi yeast: inactive; PostGolgi ctrl: inactive; CYP2C19 act: inactive; CYP2C19 inhib: inactive; CYP2C9 act: inactive

What do the screens show for `O=C(c1c(F)cccc1F)N1CCN(c2cccc(C(F)(F)F)c2)CC1`?
CYP2C9 inhib: 80; PostGolgi yeast: inactive; PostGolgi ctrl: inactive; CYP2C19 act: inactive; CYP2C19 inhib: 94; CYP2C9 act: inactive

How did C=CCn1c2ccccc2c2nnc(SCC(=O)NC(C(=O)OC)C(C)C)nc21 (stereo unspecified) do in these assays?
CYP2C9 inhib: 90; PostGolgi yeast: inactive; PostGolgi ctrl: inactive; CYP2C19 act: inactive; CYP2C19 inhib: 100; CYP2C9 act: inactive

What do the screens show for `O=c1c2cc(N3CCOCC3)ccc2[nH]c(=S)n1CC1CCCO1` (stereo unspecified)?
CYP2C9 inhib: 62; PostGolgi yeast: inactive; PostGolgi ctrl: inactive; CYP2C19 act: inactive; CYP2C19 inhib: inactive; CYP2C9 act: inactive

How did Cc1ccc(C2CC(c3ccco3)n3ncnc3N2)cc1 (stereo unspecified) do in these assays?
CYP2C9 inhib: inactive; PostGolgi yeast: inactive; PostGolgi ctrl: inactive; CYP2C19 act: inactive; CYP2C19 inhib: 91; CYP2C9 act: inactive

Results for CN(C)CCNc1oc(-c2cccc(Cl)c2)nc1C#N ?
CYP2C9 inhib: inactive; PostGolgi yeast: inactive; PostGolgi ctrl: inactive; CYP2C19 act: inactive; CYP2C19 inhib: inactive; CYP2C9 act: inactive

How did Nn1c(SCC(=O)Nc2ccc3c(c2)OCO3)nnc1C1CCCCC1 do in these assays?
CYP2C9 inhib: inactive; PostGolgi yeast: inactive; PostGolgi ctrl: inactive; CYP2C19 act: inactive; CYP2C19 inhib: inactive; CYP2C9 act: inactive

Results for COc1ccc(NC(=O)c2ccco2)cc1NC(=O)c1cccs1 ?
CYP2C9 inhib: 55; PostGolgi yeast: inactive; PostGolgi ctrl: inactive; CYP2C19 act: inactive; CYP2C19 inhib: 57; CYP2C9 act: inactive

How did Cc1ccc(-c2nc(C#N)c(NCCc3ccccn3)o2)cc1 do in these assays?
CYP2C9 inhib: inactive; PostGolgi yeast: inactive; PostGolgi ctrl: 33; CYP2C19 act: inactive; CYP2C19 inhib: inactive; CYP2C9 act: inactive

Results for CCN1CCN(C(=O)CCN2C(=O)COc3ccc(C)cc32)CC1 ?
CYP2C9 inhib: inactive; PostGolgi yeast: inactive; PostGolgi ctrl: inactive; CYP2C19 act: inactive; CYP2C19 inhib: inactive; CYP2C9 act: inactive

How did CCOC(=O)N1CCC2(CC1)C(C#N)=C(N)Oc1c2sc2nc(C)cc(C)c12 do in these assays?
CYP2C9 inhib: inactive; PostGolgi yeast: inactive; PostGolgi ctrl: 55; CYP2C19 act: inactive; CYP2C19 inhib: inactive; CYP2C9 act: inactive

How did O=C(O)CNC1=NCCCCC1 do in these assays?
CYP2C9 inhib: inactive; PostGolgi yeast: inactive; PostGolgi ctrl: inactive; CYP2C19 act: inactive; CYP2C19 inhib: inactive; CYP2C9 act: inactive

How did COc1cccc(OC)c1OCCCCCc1c(C)n[nH]c1C do in these assays?
CYP2C9 inhib: inactive; PostGolgi yeast: inactive; PostGolgi ctrl: inactive; CYP2C19 act: inactive; CYP2C19 inhib: 86; CYP2C9 act: inactive

Results for O=C(c1ccccc1)c1ccc(Oc2ncccn2)cc1 ?
CYP2C9 inhib: inactive; PostGolgi yeast: inactive; PostGolgi ctrl: inactive; CYP2C19 act: inactive; CYP2C19 inhib: 62.6; CYP2C9 act: inactive

What do the screens show for `CC1CCN(S(=O)(=O)c2cccc(S(=O)(=O)N3CCOCC3)c2)CC1`?
CYP2C9 inhib: inactive; PostGolgi yeast: inactive; PostGolgi ctrl: inactive; CYP2C19 act: inactive; CYP2C19 inhib: inactive; CYP2C9 act: inactive

How did N#CCSc1nc2c(c(C3CC=CCC3)c1C#N)CCC2 (stereo unspecified) do in these assays?
CYP2C9 inhib: inactive; PostGolgi yeast: inactive; PostGolgi ctrl: inactive; CYP2C19 act: inactive; CYP2C19 inhib: inactive; CYP2C9 act: inactive

What do the screens show for `O=C(C1CCCO1)N1CCC(O)(c2ccccc2)CC1` (stereo unspecified)?
CYP2C9 inhib: inactive; PostGolgi yeast: inactive; PostGolgi ctrl: inactive; CYP2C19 act: inactive; CYP2C19 inhib: inactive; CYP2C9 act: inactive

What do the screens show for `CC(=O)c1c(C(C)=O)c(C)n(-c2ccc(C(=O)O)cc2)c1C`?
CYP2C9 inhib: inactive; PostGolgi yeast: inactive; PostGolgi ctrl: inactive; CYP2C19 act: inactive; CYP2C19 inhib: inactive; CYP2C9 act: inactive

What do the screens show for `CCCOC(=O)c1c(NC(=O)CSc2nc(-c3ccco3)cc(C(F)(F)F)n2)sc(C(=O)OC)c1C`?
CYP2C9 inhib: 69.5; PostGolgi yeast: inactive; PostGolgi ctrl: inactive; CYP2C19 act: inactive; CYP2C19 inhib: inactive; CYP2C9 act: inactive

How did O=c1ccc2cc(S(=O)(=O)Nc3ccc(F)cc3)ccc2o1 do in these assays?
CYP2C9 inhib: inactive; PostGolgi yeast: inactive; PostGolgi ctrl: inactive; CYP2C19 act: inactive; CYP2C19 inhib: 98; CYP2C9 act: inactive

How did C=CCn1c(SCC(=O)Nc2nnc(CC)s2)nnc1-c1ccco1 do in these assays?
CYP2C9 inhib: inactive; PostGolgi yeast: inactive; PostGolgi ctrl: inactive; CYP2C19 act: inactive; CYP2C19 inhib: inactive; CYP2C9 act: inactive

How did O=C(CCCSc1nc2ccccc2s1)NC1=NCCS1 do in these assays?
CYP2C9 inhib: inactive; PostGolgi yeast: inactive; PostGolgi ctrl: inactive; CYP2C19 act: inactive; CYP2C19 inhib: 83; CYP2C9 act: inactive
